The structures appear in SMILES notation. Results filed as inconclusive are left out. A call without a number means that no potency is given here. The source made the active and inactive calls. Calls come from the whole dose curve; as a rule, active = well fitted inhibition curve with a large enough effect; inconclusive = small, poorly fitted or top-dose-only effect, or effect the other way; inactive = flat fitted curve, though single readings scatter.
Potency is the fitted concentration of half-maximal effect.

Chain of Menin (Homo sapiens) (O00255 whole entry, looked up): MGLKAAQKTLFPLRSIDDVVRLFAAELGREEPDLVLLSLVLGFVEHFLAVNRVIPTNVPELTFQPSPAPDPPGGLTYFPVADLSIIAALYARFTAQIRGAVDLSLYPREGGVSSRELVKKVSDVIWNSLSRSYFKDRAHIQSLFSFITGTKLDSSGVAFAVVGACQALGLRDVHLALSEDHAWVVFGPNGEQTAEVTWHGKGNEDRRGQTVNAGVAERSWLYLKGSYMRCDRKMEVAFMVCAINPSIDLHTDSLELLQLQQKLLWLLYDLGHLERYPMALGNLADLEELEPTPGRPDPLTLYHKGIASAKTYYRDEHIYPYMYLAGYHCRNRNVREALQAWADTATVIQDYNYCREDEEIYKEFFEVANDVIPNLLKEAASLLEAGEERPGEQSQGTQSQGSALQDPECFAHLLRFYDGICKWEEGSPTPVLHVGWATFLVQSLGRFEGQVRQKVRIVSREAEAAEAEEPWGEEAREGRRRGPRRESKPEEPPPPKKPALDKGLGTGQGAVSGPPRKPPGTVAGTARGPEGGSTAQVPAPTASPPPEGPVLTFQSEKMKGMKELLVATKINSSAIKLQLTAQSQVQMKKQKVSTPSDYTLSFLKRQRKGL

This assay deals with Menin (Homo sapiens) (UniProt O00255). Kind of assay: Confirmation of Inhibitors Targeting the Menin-MLL Interaction in MLL Related Leukemias: Confirmation in an HTRF (commercial TR-FRET) Assay using His-tagged menin and biotin-labeled MLL peptide. Conditions: His-menin / biotin-MLL peptide binding; series mostly up to 126 µM. The procedure, abridged:
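Compounds were incubated 1 hr at ambient with a preformed His6-menin (200 nM)/biotinylated MLL-w.t. peptide (80 nM) complex in Tris pH 7.5 buffer; anti-His Eu-cryptate (3.5 nM) and SA-XL665 (10 nM) added, TR-FRET read after 1h.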
With `COc1ccc(-c2csc(NC(=S)NC(=O)/C=C/c3ccc(C(C)C)cc3)n2)cc1OC`, the Potency entry is “inactive”.
Take `CCOC(=O)N1CCN(CCC(=O)c2ccc(Br)cc2)CC1`: the Potency result is “inactive”.
Under `O=C(CSc1nnc(-c2c[nH]c3ccccc23)o1)N1c2ccccc2CCc2ccccc21` stands “inactive”; under `Cc1cc2c(N)cccc2nn1`, “inactive”.
The value for `O=C1Cc2ccccc2Sc2c(OCCN3CCCCC3)cccc21` was “inactive”; that for `CCn1ncc(C(=O)Nc2cc(C)on2)c1C` was “inactive”.
Under `CCC(=O)NC(=S)Nc1ccc(NC(=S)NC(=O)c2ccc(C)cc2)cc1` stands “inactive”; under `COC(=O)[C@H](C)NC(=O)c1cc2c(cn1)[nH]c1ccccc12`, 50.1 µM (active); under `O=C(NC(=S)Nc1nc(-c2ccc(Br)cc2)cs1)c1cccnc1`, “inactive”.
Consider `O=C(Cn1c(=O)c2c3c(sc2n(Cc2ccccc2)c1=O)CCCC3)NCCO`, for which the Potency result was “inactive”.
The value for `Cc1ccc(C)n1-c1ccc(N(C)C)cc1` was “inactive”; that for `Cc1cc(C)c2c(=O)cc(C(=O)NCc3ccccc3)oc2c1` was “inactive”; that for `O=C1CCNc2c(Cl)cc(Cl)cc21` was “inactive”.
The value for `COc1ccc(OC)c(C2C3=C(N=c4s/c(=C\c5cccc(O)c5)c(=O)n42)c2ccccc2CC3)c1` (stereo not drawn) was “inactive”; that for `Cc1[nH]nc(-c2ccc(OCc3cnn(-c4ccccc4)c3)c(C)c2O)c1Oc1ccccc1` was “inactive”.
With `Cc1cc2cc(C(c3nnnn3CC3CCCO3)N3CCCc4ccccc43)c(=O)[nH]c2cc1C` (stereo not drawn), the Potency entry is “inactive”.
The value for `O=C(CSc1nnc(-c2c[nH]c3ccccc23)o1)c1ccc(-c2ccccc2)cc1` was “inactive”.
Take `CCCCC(=O)NC(=S)Nc1nnn(CCC)n1`: the Potency result was “inactive”.

These data come from PubChem BioAssay AID2778 (National Center for Advancing Translational Sciences (NCATS), 2010).
